# Source: PubChem
# Hits are enriched below; roughly 4.5% of the tested compounds scored in any of these assays.
# FXN GAA850 act – FXN promoter activators, primary screen, cell-based, luciferase luminescence, HEK293 lucGAA850; HEK293 lucGAA850 FXN promoter luciferase reporter, 24 h; percent of 10 µM SAHA response; activation, % at 6 µM; 360,000 tested, 0.56% active; AID 540364, 2011;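 active means activation above the average of all compounds screened plus 3 SD, cutoff fixed separately per campaign, cut at about 7.5% in these data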
# DAX1 inh-1 – DAX1 (NR0B1) inhibitors on StAR promoter, primary screen, cell-based, luminescence, SF-1 (NR5A1), full-length DAX-1. 370,000 tested, 1.1% active. inhibition, % at 6.8 µM. HEK293T StAR-luciferase reporter, SF-1/DAX-1 repression relief;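 active means inhibition above the mean over all tested compounds plus 3 SD, cut at about 3.6% in these data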;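 further: higher inhibition means more luminescence from relief of DAX-1 repression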
# hcDAF-12 act – H. contortus DAF-12 nuclear receptor activators, primary screen, cell-based, luminescence, HEK293, lit1-tk-luc reporter. activation, % at 6.8 µM. 370,000 tested, 1.4% active. HEK293 hcDAF-12 lit1-tk-luc reporter; 0% DMSO, 100% Δ7-dafachronic acid. AID 652067, 2013;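 active means activation above the mean of all tested compounds plus 3 SD, cut at about 5.5% in these data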
# ssDAF-12 act – S. stercoralis DAF-12 nuclear receptor activators, primary screen, cell-based, luminescence, HEK293, GRIP1 co-expression, lit1-tk-luc. Nuclear hormone receptor DAF-12 (Strongyloides stercoralis). HEK293 ssDAF-12/GRIP1 lit1-tk-luc reporter; % of 3 µM dafachronic acid response. activation, % at 6.8 µM. 370,000 tested, 1% active. AID 652126, 2013;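 active means activation above the mean over all tested compounds plus 3 SD, cut at about 0.9% in these data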
# hgDAF-12 ag – H. glycines DAF-12 receptor agonists, primary screen, cell-based, luminescence, HEK293, GAL4 fusion, UAS-luciferase; AID 687014, 2013; HEK293 GAL4-hgDAF12 UAS-luciferase reporter, agonist luminescence; normalized to butyrate control; 370,000 tested, 1.8% active; activation, % at 6.8 µM; Nuclear hormone receptor DAF-12 (Heterodera glycines), GAL4 fusion;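 active means activation above a cutoff set at the mean of all screened compounds plus 3 SD, cut at about 10% in these data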
# DAX1 inh-2 – DAX1 (NR0B1) inhibitors, primary screen, cell-based, HEK293, Gal4-DAX1, luciferase luminescence; 340,000 tested, 0.99% active; HEK293 Gal4-DAX1 luciferase reporter; Nuclear receptor subfamily 0 group B member 1 (Homo sapiens), P51843; inhibition, % at 6.75 µM;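 active means inhibition above the mean over all tested compounds plus 3 SD, cut at about 4.2% in these data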;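 further: inhibition shows as a rise in luminescence from relieved DAX1 repression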
# Target sequence (P51843 207-470 limits assumed): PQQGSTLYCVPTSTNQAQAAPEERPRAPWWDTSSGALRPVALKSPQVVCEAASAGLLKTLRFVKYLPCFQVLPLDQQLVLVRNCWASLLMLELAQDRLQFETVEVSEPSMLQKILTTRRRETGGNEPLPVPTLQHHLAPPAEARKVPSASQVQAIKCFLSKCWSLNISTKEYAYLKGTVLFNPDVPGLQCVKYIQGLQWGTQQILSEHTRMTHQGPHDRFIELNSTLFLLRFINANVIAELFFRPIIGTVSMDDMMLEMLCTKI
# Numbers stand for hits; – = inactive; · = no result given.
SMILES,FXN GAA850 act,DAX1 inh-1,hcDAF-12 act,ssDAF-12 act,hgDAF-12 ag,DAX1 inh-2
COC(=O)[C@]1(CNC(=O)C(F)(F)F)CC(=O)N(C)[C@@H]1c1ccccc1,·,–,–,–,–,·
CCOC(=O)N1CCN(C(=O)c2cc(-c3ccc(OCC)cc3)nc3ccccc23)CC1,–,–,–,–,12.1,–
Cc1cccc2sc(N(CCCN(C)C)C(=O)c3ccco3)nc12,–,–,–,–,–,–
O=C(Nc1cccnc1Cl)c1ccc(Cl)cc1,–,–,–,–,12,–
COC(=O)C1CN(Cc2cn(Cc3ccc(Cl)cc3)nn2)CCS(=O)(=O)N1Cc1ccc(F)cc1 (stereo unspecified),·,–,–,–,–,·
COc1ccc(C(=O)CC(Sc2ccccc2N)c2ccc(OC)cc2)cc1 (stereo unspecified),–,4.1,–,–,–,–
CS(=O)(=O)NN1C(=O)c2ccccc2NC1c1c[nH]c2ccccc12 (stereo unspecified),–,–,6.2,–,–,–
COc1cc(/C=N/NC(=O)CN2CCCCC2)ccc1OCc1ccc(Br)cc1,–,–,–,–,12,–
CCOC(=O)N/N=C/c1c[nH]c2ccccc12,–,–,6.2,–,–,–
CC(=O)c1ccc(NC(=O)CSc2nnc(Cn3c(=O)sc4ccccc43)n2C)cc1,–,–,–,–,–,4.8
O=C(Cn1cc(S(=O)(=O)Cc2ccccc2F)c2ccccc21)N1CCOCC1,–,–,–,–,11,–
CCCNC(=O)C1(C)CCN(C(=O)COCc2ccccc2)C1 (stereo unspecified),–,–,–,–,–,·
O=C(Nc1ccc(Cl)cn1)c1ccc2[nH]c(=O)c(=O)[nH]c2c1,–,–,–,–,–,–
CCOC(=O)[C@@]12CCCC3=C1N(CCC3)C(=O)[C@H]2CC(=O)NCCCCc1ccccc1,·,–,–,–,–,·
O=C(CSc1cccc2cccnc12)OCC(=O)c1ccccc1,–,–,–,–,–,4.5
Cc1ccc(-c2cc(C(=O)NN=Cc3ccccc3OCC(=O)O)[nH]n2)cc1,·,–,–,–,–,·
O=C(N/N=C/c1ccoc1)c1ccccc1,–,6.4,–,1.1,10.7,–
COC(=O)[C@]12C[C@H](CC(=O)N3CCN(C(=O)c4ccco4)CC3)C(=O)N(CCC3=CCCCC3)C1=C[C@H](C1CCCC1)O[C@@H]2C,·,–,–,–,–,·
Cc1cccc(NC(=O)C2CCN(C(=O)c3ccc(Cl)cc3)CC2)n1,–,–,–,–,–,–
CCCCNc1c(-c2ccc(-c3ccc(OC)cc3)c(OC)c2)nc2ccccn12,–,–,–,–,–,–
CCN1C(=O)[C@H]2[C@@H](c3ccc(C)cc3)N3C(=O)N(c4cccc(Br)c4)C(=O)[C@@]3(C)[C@H]2C1=O,–,–,–,–,–,–
CCN(CC)CCCn1c2c(c(SCC(=O)Nc3cc(C)cc(C)c3)nc1=O)CCC2,–,4.4,–,–,–,–
COc1ccc(OCC(=O)Nc2c(Cl)ccc3nsnc23)cc1,–,–,6.2,–,–,–
CCCCCN1C=CC(=C2C(=O)c3ccccc3C2=O)C=C1,–,–,–,–,–,–
COc1ccccc1-c1nnc(SCC#CCOC(=O)c2ccc(F)cc2)o1,·,·,–,–,–,·
SMILES,FXN GAA850 act,DAX1 inh-1,hcDAF-12 act,ssDAF-12 act,hgDAF-12 ag,DAX1 inh-2
Oc1ccc(Cl)cc1C1=NNC(c2cccs2)C1 (stereo unspecified),–,–,5.7,–,14.1,–
O=C(N/N=C/c1ccc2c(c1)OCO2)c1ccc2c(c1)OCO2,–,4.0,–,–,–,–
Cc1cccc(N/N=C2/COC(C)(C)CC2=O)c1,–,–,–,–,13,–
Cc1cc(SCCOc2ccccc2)nc(N)n1,–,–,–,–,–,5.1
COc1ccc(CC(NC(C)=O)C(=O)NC2CCN(c3nnnn3-c3ccccc3)CC2)cc1 (stereo unspecified),–,–,–,–,–,–
Clc1nc(Cl)c2ncn(-c3ccccc3)c2n1,–,–,–,–,–,–
Cc1ccc(C(=O)Nc2cc(Cl)ccc2-n2cncn2)o1,–,–,–,1.2,–,–
Cc1ccc(N(CC(=O)N2CCCCC2)S(=O)(=O)c2ccc(C)cc2)cc1,–,–,–,–,–,4.6
O=C(O)C1CC(C(=O)O)SS1 (stereo unspecified),–,–,–,–,–,–
COc1cccc(NC(=O)c2nc(SC)ncc2Cl)c1,–,–,–,–,–,–
c1ccc(-c2noc(-c3ccc4ccccc4c3)n2)nc1,–,·,·,·,·,–
O=C(CCCN1C(=O)/C(=C/c2ccccc2)SC1=S)Nc1ccc(C(=O)O)c(O)c1,–,–,–,–,–,–
CC(C)[C@@H](CO)N(C)S(=O)(=O)c1ccccc1Br,–,–,–,–,–,–
O=C(CCNC(=O)c1ccco1)Nc1nc(-c2ccccc2)cs1,–,–,6.4,1.0,–,·
CC(C)C[C@H](NC1(C(=O)NCCc2c[nH]c3ccccc23)CCN(C)CC1)C(=O)NCCCc1ccccc1,·,·,–,–,–,·
CC(C)[C@@H]1C(=O)N[C@H](Cc2cn(S(=O)(=O)c3ccccc3)c3ccccc23)C(=O)N1C,·,·,–,–,–,·
Nn1c(Nc2ccccc2)nc2ccccc21,–,–,–,–,–,4.4
O=C(O)Cc1sc(Nc2ccccc2)nc1-c1ccc(Cl)cc1,–,–,–,–,11,–
CC(C)c1nnc(NC(=O)c2cccs2)s1,–,–,–,–,11.6,–
Cc1cc(N2CCNC[C@@H]2C)ccc1N1CCN(Cc2ccccc2)[C@@H](C)C1,·,–,–,–,–,·
CCn1cc(C(=O)NCCCN2CCC(C)CC2)c(=O)c2cc(S(=O)(=O)N3CCOCC3)ccc21,–,3.7,–,–,–,–
O=C(CCN1C(=O)/C(=C\c2ccccc2F)SC1=S)Nc1ccc(C(=O)O)c(O)c1,–,3.9,–,–,–,–
CCN(Cc1ccccc1)S(=O)(=O)c1cn(C)cn1,–,–,–,–,13,–
COC(=O)[C@]12C[C@H](CC(=O)NCc3ccccc3)C(=O)N(Cc3ccco3)C1=C[C@H](C(C)C)O[C@@H]2C1CC1,·,–,–,–,–,·
